Tests used:
Assay in all cases: DAPPL (digital affinity profiling via proximity ligation, sequencing); 10 mM Tris-HCl pH 7.5, 50 mM NaCl, 1 mM DTT, 4% glycerol, room temperature, 30 min; GST-TFs on glutathione beads, 16-mer random dsDNA library, 0.1% formaldehyde crosslink after washing; high values mean tight binding
Conditions in all cases: protein: recombinant; tags: N-terminal GST; dsDNA, one strand shown
FEV = target: T1, FEV (Homo sapiens, UniProt Q99581 1-238)
T1 sequence: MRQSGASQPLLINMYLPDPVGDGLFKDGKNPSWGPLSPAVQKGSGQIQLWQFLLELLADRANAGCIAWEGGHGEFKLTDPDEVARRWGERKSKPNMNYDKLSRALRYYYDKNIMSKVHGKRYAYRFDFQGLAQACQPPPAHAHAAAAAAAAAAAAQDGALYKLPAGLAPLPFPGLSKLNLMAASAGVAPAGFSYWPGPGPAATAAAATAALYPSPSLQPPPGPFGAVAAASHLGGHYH
Method in brief: (§1)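 After expression in yeast as GST fusions, human transcription factors were bound to glutathione beads, DNA-barcoded and mixed with a tag-only sample. The pools were incubated with 200 nmole of a 16-mer random double-stranded DNA library in Tris/NaCl/DTT/glycerol buffer (30 min, room temperature), washed and crosslinked with 0.1% formaldehyde. Proximity ligation with BsaI/T4 ligase ran for 1 h at 37 °C, before PCR amplification and sequencing on an Illumina NextSeq500. Binding signal is a hexamer's read frequency for a factor divided by its frequency for the tag-only sample.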

ETV5 = ETV5 (Homo sapiens, UniProt P41161 1-510)
Sequence of ETV5 (P41161 whole entry): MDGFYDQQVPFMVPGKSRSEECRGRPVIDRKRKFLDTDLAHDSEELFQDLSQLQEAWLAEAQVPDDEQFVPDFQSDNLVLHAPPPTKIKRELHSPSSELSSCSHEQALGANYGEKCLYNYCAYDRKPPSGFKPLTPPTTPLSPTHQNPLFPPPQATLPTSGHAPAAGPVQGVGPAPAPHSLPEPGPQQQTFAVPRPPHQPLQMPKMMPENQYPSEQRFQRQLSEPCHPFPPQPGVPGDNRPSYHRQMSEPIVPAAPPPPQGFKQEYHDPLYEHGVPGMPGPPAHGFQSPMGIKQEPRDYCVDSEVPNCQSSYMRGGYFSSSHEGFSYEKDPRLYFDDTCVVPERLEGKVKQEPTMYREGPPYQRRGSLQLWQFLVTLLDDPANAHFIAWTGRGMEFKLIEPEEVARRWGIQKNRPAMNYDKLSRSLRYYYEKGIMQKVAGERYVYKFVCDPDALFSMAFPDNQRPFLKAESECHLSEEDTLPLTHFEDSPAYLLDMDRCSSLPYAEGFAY
Method in brief: as §1

SPIC = target: T2, SPIC (Homo sapiens, UniProt Q8N5J4 1-248)
T2 sequence: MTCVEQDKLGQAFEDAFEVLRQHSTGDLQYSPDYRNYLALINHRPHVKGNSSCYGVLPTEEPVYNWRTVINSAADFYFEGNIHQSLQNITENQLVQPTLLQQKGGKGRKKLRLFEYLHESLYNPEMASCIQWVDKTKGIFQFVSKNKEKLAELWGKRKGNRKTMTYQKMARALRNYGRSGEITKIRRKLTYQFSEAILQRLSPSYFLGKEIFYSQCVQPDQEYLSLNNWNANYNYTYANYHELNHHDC
Method in brief: as §1

ELF4 = ELF4 (Homo sapiens, UniProt Q99607 1-663)
Sequence of ELF4 (Q99607 whole entry): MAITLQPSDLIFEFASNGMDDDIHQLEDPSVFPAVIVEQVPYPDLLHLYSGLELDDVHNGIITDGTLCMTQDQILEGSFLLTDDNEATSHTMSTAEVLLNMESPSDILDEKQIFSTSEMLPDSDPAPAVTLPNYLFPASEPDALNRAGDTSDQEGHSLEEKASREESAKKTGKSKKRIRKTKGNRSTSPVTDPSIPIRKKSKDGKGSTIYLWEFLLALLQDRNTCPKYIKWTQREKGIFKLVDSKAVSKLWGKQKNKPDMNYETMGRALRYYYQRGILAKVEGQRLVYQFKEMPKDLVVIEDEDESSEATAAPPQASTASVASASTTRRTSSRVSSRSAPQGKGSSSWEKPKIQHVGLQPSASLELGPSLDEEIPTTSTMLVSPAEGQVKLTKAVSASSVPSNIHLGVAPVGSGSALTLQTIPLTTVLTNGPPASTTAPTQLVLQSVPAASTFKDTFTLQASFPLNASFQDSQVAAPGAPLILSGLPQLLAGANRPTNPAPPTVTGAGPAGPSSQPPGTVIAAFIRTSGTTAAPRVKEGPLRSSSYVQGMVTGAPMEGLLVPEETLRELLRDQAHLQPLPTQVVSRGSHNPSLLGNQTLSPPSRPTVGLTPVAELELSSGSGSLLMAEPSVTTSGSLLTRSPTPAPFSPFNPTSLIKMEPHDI
Method in brief: as §1

ELK4 = target: T3, ELK4 (Homo sapiens, UniProt P28324-2 1-405)
T3 sequence: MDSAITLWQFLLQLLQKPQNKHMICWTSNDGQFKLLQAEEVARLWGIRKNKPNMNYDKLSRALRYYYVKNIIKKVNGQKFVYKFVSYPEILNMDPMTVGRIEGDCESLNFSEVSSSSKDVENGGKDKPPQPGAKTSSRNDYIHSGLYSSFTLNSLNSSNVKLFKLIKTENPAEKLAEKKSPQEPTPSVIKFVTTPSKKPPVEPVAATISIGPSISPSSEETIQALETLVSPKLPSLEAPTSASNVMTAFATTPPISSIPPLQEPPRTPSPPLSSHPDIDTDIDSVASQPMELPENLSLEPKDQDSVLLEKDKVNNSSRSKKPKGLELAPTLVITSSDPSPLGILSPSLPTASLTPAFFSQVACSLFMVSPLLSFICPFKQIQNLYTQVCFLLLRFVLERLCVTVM
Method in brief: as §1

ETV2 = target: T4, ETV2 (Homo sapiens, UniProt O00321 1-342)
T4 sequence: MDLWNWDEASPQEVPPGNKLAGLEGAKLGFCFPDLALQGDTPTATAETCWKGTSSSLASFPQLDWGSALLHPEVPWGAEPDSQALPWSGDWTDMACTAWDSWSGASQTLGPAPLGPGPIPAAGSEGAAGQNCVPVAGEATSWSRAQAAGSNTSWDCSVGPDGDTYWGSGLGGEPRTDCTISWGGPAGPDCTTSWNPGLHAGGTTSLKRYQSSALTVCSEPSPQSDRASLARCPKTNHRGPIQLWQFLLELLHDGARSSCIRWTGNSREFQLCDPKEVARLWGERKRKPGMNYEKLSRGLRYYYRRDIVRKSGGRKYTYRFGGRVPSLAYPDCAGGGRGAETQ
Method in brief: as §1

ELF3 = target: T5, ELF3 (Homo sapiens, UniProt P78545 1-371)
T5 sequence: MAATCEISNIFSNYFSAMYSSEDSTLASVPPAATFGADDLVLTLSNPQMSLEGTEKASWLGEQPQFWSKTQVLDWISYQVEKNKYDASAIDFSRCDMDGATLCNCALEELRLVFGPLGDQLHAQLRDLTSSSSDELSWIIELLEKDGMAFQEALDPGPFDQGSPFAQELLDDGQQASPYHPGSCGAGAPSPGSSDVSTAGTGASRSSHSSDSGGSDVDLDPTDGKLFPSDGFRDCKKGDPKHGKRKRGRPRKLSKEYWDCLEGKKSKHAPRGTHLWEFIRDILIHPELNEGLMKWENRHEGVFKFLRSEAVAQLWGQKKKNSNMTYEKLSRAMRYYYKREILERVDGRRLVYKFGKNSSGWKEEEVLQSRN
Method in brief: as §1

ETV1 = ETV1 (Homo sapiens, UniProt P50549 1-477)
Sequence of ETV1 (P50549 whole entry): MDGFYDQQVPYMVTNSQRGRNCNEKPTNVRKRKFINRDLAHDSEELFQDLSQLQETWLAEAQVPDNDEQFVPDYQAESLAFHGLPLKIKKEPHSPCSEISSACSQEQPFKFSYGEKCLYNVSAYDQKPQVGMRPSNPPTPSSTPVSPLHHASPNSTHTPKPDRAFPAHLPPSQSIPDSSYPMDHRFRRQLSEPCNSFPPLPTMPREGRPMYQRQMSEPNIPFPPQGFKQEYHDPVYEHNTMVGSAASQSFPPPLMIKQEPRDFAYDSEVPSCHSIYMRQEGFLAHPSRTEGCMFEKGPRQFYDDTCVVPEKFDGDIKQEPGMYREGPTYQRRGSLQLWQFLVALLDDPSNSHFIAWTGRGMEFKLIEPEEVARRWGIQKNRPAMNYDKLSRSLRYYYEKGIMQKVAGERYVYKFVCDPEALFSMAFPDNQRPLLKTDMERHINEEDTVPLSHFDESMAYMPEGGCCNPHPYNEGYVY
Method in brief: as §1

ERF = target: T6, ERF (Homo sapiens, UniProt P50548 1-548)
T6 sequence: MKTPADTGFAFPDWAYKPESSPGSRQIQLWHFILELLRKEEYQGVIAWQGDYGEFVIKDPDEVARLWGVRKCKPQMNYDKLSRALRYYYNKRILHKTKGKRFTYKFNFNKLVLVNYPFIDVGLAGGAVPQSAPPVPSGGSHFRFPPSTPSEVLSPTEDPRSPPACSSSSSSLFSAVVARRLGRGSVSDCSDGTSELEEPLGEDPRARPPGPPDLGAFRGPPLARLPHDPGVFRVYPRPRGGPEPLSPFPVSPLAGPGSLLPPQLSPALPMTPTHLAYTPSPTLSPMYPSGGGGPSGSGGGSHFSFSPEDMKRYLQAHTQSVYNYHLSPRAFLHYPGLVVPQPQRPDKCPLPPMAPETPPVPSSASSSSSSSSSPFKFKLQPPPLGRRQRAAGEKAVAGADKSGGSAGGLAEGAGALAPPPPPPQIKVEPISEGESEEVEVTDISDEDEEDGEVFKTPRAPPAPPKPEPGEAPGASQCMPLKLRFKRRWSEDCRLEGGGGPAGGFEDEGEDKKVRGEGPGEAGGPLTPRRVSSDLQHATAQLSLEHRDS
Method in brief: as §1

ETV3L = target: T7, ETV3L (Homo sapiens, UniProt Q6ZN32 1-361)
T7 sequence: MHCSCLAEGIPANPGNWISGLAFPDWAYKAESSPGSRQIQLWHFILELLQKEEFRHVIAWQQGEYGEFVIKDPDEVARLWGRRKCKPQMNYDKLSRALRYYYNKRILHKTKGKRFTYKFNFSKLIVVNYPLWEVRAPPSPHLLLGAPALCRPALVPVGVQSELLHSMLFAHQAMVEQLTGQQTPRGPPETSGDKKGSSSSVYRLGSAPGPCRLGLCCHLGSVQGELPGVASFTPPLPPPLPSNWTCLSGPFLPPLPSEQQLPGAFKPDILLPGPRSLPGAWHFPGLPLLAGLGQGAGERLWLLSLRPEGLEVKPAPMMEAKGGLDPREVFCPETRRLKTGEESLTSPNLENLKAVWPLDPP
Method in brief: as §1

ETS2 = target: T8, ETS2 (Homo sapiens, UniProt P15036 1-469)
T8 sequence: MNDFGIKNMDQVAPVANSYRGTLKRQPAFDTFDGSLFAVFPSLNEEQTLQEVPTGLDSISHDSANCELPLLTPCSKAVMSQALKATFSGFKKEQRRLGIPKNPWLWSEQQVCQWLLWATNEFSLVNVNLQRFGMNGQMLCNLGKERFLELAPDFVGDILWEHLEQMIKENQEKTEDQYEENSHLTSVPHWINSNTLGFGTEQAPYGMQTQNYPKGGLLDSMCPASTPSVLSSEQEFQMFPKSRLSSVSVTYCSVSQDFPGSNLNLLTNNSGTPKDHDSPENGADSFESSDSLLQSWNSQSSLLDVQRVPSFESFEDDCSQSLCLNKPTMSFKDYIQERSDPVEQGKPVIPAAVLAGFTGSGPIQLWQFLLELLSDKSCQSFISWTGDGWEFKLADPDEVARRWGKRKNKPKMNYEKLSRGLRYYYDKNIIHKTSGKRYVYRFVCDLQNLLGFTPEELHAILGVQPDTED
Method in brief: as §1

SPDEF = target: T9, SPDEF (Homo sapiens, UniProt O95238 1-335)
T9 sequence: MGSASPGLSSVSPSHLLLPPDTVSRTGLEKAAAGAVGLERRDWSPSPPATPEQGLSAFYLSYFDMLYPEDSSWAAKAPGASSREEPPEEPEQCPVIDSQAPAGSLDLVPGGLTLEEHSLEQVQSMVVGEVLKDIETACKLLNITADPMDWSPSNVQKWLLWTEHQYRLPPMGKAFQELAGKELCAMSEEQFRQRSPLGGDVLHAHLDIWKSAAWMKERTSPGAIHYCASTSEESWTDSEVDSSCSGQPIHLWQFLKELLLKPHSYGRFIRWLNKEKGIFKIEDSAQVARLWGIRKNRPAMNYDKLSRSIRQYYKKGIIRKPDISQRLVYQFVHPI
Method in brief: as §1

ETV7 = target: T10, ETV7 (Homo sapiens, UniProt Q9Y603 1-341)
T10 sequence: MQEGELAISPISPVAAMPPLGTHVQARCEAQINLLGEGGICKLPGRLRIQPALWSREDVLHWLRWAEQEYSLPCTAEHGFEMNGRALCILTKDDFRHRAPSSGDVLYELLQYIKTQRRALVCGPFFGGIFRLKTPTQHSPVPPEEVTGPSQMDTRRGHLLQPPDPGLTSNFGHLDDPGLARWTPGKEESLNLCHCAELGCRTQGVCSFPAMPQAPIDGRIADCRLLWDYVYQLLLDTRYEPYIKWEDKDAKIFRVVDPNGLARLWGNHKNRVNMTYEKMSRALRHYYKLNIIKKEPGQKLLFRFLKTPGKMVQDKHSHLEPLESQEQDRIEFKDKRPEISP
Method in brief: as §1

ELF5 = target: T11, ELF5 (Homo sapiens, UniProt Q9UKW6-2 1-255)
T11 sequence: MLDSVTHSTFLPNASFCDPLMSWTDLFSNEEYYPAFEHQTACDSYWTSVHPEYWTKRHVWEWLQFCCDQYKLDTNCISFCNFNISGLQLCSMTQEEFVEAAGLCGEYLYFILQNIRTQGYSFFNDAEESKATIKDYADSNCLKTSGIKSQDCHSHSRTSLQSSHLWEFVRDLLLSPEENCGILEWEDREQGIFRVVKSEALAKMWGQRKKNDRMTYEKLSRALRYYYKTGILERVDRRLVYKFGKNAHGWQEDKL
Method in brief: as §1

ETV3 = target: T12, ETV3 (Homo sapiens, UniProt P41162-2 1-143)
T12 sequence: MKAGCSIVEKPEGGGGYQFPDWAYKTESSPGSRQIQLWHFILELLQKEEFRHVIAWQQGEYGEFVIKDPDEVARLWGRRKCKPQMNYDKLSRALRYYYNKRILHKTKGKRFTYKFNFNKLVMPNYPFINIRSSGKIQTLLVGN
Method in brief: as §1

ETV6 = ETV6 (Homo sapiens, UniProt P41212 1-452)
Sequence of ETV6 (P41212 whole entry): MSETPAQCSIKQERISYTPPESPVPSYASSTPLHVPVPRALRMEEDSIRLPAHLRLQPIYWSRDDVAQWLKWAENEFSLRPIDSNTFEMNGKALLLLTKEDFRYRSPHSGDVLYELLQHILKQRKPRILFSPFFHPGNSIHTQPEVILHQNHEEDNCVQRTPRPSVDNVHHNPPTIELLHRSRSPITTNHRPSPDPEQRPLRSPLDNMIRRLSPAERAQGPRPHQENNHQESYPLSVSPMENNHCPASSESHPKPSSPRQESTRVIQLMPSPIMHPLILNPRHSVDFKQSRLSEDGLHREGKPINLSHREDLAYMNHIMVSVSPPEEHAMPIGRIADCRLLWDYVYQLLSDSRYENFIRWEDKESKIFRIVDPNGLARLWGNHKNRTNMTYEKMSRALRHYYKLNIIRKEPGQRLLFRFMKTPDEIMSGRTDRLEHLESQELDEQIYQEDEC
Method in brief: as §1

Row | Sequence | binding signal (FEV) | binding signal (ETV5) | binding signal (SPIC) | binding signal (ELF4) | binding signal (ELK4) | binding signal (ETV2) | binding signal (ELF3) | binding signal (ETV1) | binding signal (ERF) | binding signal (ETV3L) | binding signal (ETS2) | binding signal (SPDEF) | binding signal (ETV7) | binding signal (ELF5) | binding signal (ETV3) | binding signal (ETV6)
1 | AGGAAG | 1.24 fold enrichment (6-mer frequency, TF over GST control) | 1.44 fold enrichment (6-mer frequency, TF over GST control) | 1.51 fold enrichment (6-mer frequency, TF over GST control) | 1.21 fold enrichment (6-mer frequency, TF over GST control) | 1.11 fold enrichment (6-mer frequency, TF over GST control) | 1.4 fold enrichment (6-mer frequency, TF over GST control) | 1.52 fold enrichment (6-mer frequency, TF over GST control) | 1.5 fold enrichment (6-mer frequency, TF over GST control) | 1.2 fold enrichment (6-mer frequency, TF over GST control) | 1.33 fold enrichment (6-mer frequency, TF over GST control) | 1.5 fold enrichment (6-mer frequency, TF over GST control) | 1.15 fold enrichment (6-mer frequency, TF over GST control) | 1.23 fold enrichment (6-mer frequency, TF over GST control) | 2.03 fold enrichment (6-mer frequency, TF over GST control) | 1.54 fold enrichment (6-mer frequency, TF over GST control) | 1.71 fold enrichment (6-mer frequency, TF over GST control)
2 | CATGTA | 1.03 fold enrichment (6-mer frequency, TF over GST control) | 1.08 fold enrichment (6-mer frequency, TF over GST control) | 1.08 fold enrichment (6-mer frequency, TF over GST control) | 1.14 fold enrichment (6-mer frequency, TF over GST control) | 1.16 fold enrichment (6-mer frequency, TF over GST control) | 1.11 fold enrichment (6-mer frequency, TF over GST control) | 1.03 fold enrichment (6-mer frequency, TF over GST control) | 1.06 fold enrichment (6-mer frequency, TF over GST control) | 1.2 fold enrichment (6-mer frequency, TF over GST control) | 1.16 fold enrichment (6-mer frequency, TF over GST control) | 1.04 fold enrichment (6-mer frequency, TF over GST control) | 1.13 fold enrichment (6-mer frequency, TF over GST control) | 1.05 fold enrichment (6-mer frequency, TF over GST control) | – | 1.18 fold enrichment (6-mer frequency, TF over GST control) | 1.04 fold enrichment (6-mer frequency, TF over GST control)
3 | GCTTGG | 1.03 fold enrichment (6-mer frequency, TF over GST control) | 1.02 fold enrichment (6-mer frequency, TF over GST control) | 1.03 fold enrichment (6-mer frequency, TF over GST control) | 1.07 fold enrichment (6-mer frequency, TF over GST control) | 1.11 fold enrichment (6-mer frequency, TF over GST control) | 1.07 fold enrichment (6-mer frequency, TF over GST control) | 1.14 fold enrichment (6-mer frequency, TF over GST control) | 1.22 fold enrichment (6-mer frequency, TF over GST control) | 1.18 fold enrichment (6-mer frequency, TF over GST control) | 1.01 fold enrichment (6-mer frequency, TF over GST control) | 1.14 fold enrichment (6-mer frequency, TF over GST control) | 1.08 fold enrichment (6-mer frequency, TF over GST control) | 1.13 fold enrichment (6-mer frequency, TF over GST control) | – | 1.02 fold enrichment (6-mer frequency, TF over GST control) | 1.13 fold enrichment (6-mer frequency, TF over GST control)
